Values without a mark were called inactive.

This is an account of results in the supplement of paper PMC11732987, “Enantioselective OTUD7B fragment discovery through chemoproteomics screening and high-throughput optimisation” (Communications Chemistry, 2025).

Common to all, as to assay: log2 ratio of Biotin-Ahx-Ub-VS probe labelling (fragment/DMSO); higher = less target engagement (more negative = stronger competition), active = hit call of the paper (q ≤ 0.05, log2 ratio ≤ -1)
Holding throughout (conditions): compound concentration: 200 uM; treatment time: 3 h

The target in assay [1] is T1, USP19 (UniProt O94966).
T1 sequence (whole entry): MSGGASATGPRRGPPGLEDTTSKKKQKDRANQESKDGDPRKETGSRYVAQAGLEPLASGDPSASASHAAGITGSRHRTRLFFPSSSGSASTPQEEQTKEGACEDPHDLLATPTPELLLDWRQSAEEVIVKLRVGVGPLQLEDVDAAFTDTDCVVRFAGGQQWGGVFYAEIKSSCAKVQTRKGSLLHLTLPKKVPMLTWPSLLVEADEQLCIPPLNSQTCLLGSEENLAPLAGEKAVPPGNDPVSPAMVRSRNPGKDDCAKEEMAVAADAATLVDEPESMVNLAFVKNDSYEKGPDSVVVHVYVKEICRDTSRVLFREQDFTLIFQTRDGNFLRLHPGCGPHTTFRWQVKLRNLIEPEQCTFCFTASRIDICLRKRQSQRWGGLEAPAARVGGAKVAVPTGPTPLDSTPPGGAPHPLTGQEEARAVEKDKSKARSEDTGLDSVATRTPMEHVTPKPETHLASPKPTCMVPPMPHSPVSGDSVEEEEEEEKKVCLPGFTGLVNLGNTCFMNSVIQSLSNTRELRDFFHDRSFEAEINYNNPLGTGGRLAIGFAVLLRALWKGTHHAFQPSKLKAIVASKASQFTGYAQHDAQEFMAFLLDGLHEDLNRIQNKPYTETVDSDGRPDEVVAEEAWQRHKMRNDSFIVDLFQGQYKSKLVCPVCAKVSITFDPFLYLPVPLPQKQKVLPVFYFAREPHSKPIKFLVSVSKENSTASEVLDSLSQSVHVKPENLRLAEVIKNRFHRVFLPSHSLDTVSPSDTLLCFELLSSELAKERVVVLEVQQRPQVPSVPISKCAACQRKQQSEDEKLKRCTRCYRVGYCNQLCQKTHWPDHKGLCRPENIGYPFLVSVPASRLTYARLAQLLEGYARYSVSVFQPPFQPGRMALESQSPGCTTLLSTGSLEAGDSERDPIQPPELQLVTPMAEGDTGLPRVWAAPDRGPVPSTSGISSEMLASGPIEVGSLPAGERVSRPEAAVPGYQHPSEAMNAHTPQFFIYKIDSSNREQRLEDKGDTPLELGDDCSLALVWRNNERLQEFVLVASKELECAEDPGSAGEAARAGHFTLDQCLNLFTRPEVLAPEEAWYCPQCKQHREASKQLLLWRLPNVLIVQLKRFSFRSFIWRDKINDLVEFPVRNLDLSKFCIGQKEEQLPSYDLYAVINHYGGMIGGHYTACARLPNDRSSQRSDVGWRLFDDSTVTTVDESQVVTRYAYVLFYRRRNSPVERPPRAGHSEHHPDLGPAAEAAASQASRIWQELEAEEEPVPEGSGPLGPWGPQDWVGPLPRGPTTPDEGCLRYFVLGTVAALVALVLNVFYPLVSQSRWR
The gist of the method:
(§1)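 Triplicate samples of HEK293T lysate, 495 µg each, received fragment at 200 µM or vehicle for 3 h, followed by Biotin-Ahx-Ub-VS (0.5 µM final) for 1 h. After NeutrAvidin enrichment of labelled DUBs and LysC/trypsin digestion, peptides were run by diaPASEF LC-MS/MS. The values are average log2 fragment/vehicle ratios from global-median-normalised Spectronaut label-free quantities, tested by unpaired t-test on proteins having ≥2 unique peptides.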

The target of assay [2] is T2, USP22 (UniProt Q9UPT9).
T2 sequence (whole entry): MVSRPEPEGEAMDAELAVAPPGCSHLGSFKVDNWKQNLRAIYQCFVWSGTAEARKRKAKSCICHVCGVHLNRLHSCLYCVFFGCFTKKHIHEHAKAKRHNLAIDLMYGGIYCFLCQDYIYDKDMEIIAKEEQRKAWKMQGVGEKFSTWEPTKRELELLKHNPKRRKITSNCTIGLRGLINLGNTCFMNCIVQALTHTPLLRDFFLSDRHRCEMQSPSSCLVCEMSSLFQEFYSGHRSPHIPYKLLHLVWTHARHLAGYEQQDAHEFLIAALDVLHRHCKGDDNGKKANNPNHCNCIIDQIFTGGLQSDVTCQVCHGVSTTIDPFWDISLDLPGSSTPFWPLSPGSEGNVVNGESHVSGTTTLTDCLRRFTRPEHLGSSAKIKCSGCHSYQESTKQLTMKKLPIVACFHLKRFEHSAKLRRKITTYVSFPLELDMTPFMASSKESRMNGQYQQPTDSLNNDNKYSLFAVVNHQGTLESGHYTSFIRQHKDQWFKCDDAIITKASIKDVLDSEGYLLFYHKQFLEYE
The gist of the method:
as §1

Assay [3] has as its target USP24 (UniProt Q9UPU5). The gist of the method:
as §1

In assay [4] the target is T3, USP25 (UniProt Q9UHP3).
T3 sequence (whole entry): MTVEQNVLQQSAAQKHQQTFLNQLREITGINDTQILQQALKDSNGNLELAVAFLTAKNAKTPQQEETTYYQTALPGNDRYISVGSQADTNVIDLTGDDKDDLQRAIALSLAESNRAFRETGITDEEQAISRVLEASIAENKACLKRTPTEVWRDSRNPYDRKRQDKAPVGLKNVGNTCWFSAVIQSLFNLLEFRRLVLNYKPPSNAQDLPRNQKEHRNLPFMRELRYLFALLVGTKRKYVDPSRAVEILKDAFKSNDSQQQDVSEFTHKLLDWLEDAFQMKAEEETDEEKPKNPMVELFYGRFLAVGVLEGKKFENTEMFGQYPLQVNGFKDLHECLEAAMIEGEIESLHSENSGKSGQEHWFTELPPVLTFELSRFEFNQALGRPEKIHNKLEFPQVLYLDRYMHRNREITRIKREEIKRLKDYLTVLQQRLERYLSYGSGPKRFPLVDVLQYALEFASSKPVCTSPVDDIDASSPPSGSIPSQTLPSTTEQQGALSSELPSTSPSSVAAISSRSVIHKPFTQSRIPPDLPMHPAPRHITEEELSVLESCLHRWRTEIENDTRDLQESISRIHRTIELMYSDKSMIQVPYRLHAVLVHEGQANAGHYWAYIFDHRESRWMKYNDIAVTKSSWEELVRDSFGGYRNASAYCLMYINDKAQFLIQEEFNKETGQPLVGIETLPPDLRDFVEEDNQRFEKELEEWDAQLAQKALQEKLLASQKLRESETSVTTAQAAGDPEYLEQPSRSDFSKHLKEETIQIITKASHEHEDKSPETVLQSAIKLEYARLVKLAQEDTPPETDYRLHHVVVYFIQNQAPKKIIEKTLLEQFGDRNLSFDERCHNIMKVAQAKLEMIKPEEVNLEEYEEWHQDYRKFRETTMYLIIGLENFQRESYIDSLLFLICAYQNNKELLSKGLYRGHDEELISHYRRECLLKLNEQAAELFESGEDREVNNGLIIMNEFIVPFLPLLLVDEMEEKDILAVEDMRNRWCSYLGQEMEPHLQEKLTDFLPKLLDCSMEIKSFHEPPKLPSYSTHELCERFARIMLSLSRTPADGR
The gist of the method:
as §1

Assay [5] has as its target T4, USP28 (UniProt Q96RU2).
T4 sequence (whole entry): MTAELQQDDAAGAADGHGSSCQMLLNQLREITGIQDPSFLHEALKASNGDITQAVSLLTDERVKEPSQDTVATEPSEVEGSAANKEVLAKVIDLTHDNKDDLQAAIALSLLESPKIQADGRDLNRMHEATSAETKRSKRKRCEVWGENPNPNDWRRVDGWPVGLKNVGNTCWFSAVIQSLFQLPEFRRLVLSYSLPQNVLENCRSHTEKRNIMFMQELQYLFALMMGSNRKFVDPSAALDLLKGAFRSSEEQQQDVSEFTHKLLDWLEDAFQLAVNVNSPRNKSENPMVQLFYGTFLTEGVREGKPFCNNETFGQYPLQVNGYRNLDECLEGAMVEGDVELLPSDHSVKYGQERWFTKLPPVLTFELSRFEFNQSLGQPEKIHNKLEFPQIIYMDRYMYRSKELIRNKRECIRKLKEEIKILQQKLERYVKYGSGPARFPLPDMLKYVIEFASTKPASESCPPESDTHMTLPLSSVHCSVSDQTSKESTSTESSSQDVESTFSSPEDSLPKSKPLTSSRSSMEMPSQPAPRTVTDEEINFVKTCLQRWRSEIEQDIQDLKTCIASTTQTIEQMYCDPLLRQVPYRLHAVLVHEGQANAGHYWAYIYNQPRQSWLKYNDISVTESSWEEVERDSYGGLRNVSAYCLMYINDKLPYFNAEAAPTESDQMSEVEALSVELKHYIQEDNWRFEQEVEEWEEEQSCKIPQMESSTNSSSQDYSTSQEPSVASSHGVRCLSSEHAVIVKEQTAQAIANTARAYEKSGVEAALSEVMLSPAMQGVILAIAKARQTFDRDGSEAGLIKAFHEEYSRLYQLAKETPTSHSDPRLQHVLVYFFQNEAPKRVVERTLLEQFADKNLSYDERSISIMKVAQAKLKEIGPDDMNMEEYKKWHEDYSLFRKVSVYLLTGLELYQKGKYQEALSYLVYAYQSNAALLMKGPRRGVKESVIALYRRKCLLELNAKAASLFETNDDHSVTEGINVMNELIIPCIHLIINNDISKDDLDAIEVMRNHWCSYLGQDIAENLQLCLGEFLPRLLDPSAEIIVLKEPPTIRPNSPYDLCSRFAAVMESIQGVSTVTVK
The gist of the method: as §1

Chain of USP24 (Q9UPU5 whole entry): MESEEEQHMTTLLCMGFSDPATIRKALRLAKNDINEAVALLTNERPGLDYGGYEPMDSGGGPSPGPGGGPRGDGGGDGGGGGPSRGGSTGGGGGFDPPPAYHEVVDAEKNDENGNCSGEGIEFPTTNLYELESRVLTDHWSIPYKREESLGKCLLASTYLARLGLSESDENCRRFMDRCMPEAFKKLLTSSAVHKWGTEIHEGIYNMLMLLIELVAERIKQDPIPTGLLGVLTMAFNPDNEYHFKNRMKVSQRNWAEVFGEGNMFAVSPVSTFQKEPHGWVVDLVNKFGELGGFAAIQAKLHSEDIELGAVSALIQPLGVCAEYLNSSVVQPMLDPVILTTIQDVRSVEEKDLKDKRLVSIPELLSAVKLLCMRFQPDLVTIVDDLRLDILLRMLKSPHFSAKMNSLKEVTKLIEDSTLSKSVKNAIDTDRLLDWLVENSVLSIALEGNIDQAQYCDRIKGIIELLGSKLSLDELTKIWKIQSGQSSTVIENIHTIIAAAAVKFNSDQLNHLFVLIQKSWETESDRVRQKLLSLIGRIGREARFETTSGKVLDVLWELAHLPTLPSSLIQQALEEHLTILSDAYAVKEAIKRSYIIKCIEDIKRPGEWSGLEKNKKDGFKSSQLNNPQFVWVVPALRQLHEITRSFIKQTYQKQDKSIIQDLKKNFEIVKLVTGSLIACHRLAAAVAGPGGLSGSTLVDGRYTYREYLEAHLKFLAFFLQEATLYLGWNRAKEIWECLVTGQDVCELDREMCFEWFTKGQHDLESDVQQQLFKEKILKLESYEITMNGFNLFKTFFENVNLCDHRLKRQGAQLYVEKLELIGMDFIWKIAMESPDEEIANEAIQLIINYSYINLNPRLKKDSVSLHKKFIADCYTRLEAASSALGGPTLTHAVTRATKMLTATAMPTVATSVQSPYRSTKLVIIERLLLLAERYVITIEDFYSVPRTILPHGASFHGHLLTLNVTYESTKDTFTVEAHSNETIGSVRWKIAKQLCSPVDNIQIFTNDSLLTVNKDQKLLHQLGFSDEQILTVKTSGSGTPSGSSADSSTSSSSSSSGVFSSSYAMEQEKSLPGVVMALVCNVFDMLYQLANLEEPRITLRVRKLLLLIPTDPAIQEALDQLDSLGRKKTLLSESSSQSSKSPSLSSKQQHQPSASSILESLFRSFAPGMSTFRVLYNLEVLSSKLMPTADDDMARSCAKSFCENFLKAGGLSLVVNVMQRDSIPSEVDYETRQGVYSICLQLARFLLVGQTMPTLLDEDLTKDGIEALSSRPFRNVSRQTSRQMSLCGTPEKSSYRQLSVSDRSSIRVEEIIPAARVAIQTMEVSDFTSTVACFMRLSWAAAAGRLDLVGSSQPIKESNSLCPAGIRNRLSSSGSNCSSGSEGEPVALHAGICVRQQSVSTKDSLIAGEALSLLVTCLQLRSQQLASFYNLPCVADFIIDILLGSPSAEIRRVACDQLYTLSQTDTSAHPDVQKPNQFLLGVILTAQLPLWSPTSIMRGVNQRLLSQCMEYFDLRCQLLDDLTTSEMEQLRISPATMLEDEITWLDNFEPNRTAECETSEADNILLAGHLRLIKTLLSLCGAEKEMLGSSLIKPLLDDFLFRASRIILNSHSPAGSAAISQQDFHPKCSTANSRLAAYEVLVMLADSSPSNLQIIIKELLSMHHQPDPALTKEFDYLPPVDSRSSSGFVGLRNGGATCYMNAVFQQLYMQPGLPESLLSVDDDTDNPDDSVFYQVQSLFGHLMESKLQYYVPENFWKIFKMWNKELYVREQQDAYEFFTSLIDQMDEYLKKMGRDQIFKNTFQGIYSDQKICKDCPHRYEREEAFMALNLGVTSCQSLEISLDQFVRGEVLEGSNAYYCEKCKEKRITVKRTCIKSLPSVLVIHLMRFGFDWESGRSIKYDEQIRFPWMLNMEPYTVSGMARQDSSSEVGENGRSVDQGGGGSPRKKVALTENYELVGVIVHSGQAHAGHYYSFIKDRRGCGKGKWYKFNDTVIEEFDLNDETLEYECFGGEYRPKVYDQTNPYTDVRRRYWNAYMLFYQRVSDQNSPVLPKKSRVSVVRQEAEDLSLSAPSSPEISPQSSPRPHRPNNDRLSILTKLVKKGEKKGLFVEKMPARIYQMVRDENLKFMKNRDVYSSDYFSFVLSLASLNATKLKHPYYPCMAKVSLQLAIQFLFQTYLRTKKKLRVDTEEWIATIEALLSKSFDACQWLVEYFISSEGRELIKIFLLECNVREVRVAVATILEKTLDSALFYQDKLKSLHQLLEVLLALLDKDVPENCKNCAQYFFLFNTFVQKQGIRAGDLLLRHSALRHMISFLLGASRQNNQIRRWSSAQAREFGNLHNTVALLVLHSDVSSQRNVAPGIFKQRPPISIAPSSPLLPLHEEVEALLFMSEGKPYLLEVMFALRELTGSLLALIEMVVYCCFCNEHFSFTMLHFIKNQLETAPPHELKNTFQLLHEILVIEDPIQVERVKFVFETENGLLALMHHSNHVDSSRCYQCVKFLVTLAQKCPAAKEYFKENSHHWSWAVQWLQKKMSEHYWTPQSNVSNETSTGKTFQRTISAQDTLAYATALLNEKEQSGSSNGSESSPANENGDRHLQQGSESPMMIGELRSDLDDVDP

On to `CN(C)C(=O)c1ccc(NC(=O)CCl)cc1`, for which the “log2 ratio of Biotin-Ahx-Ub-VS probe labelling” value is -0.166 in assay [1]; -0.0455 in assay [2]; -0.00912 in assay [3]; -1.1 (active) in assay [4]; -1.47 (active) in assay [5].
